In PubChem BioAssay (NCATS):
Records with an inconclusive call do not appear. The source made the active and inactive calls. Unless noted, calls come from the whole dose curve; as a rule, active = well fitted curve in the direction sought with a large enough effect; inconclusive = small, poorly fitted or top-dose-only effect, or another doubt; inactive = no such curve, though single readings can be large; an effect the other way counts as inactive or inconclusive.

Key:
[1] = target: Mitogen-activated protein kinase 10 (Mus musculus) (UniProt Q61831); test: JNK3 AlphaScreen Assay (AID 530; active = well fitted curve in either direction with a large enough effect, not every such curve was filed as active;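 note: kinase came from lysate of stimulated human HepG2 cells; signal reports phosphorylation of biotinylated GST-cJun 1-79 at Ser73 with 10 µM ATP; % is set by controls: 0 for no effect and ±100 for the full control effect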)
How it was run: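 Biotinylated GST-cJun(1-79) served as substrate for JNK3 in HepG2 lysates stimulated with IL-1beta and TNF-alpha. ATP was 10 uM final, pH 7.6. Ser73 phosphorylation was quantified by AlphaScreen (680 nm excitation).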

[2] = Cell Viability - NIH 3T3 (AID 541); settings: NIH 3T3 cell viability, qHTS; at 92.2 µM (top of the series);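 note: cells exposed to compound for 40 hours; plate controls were DMSO alone for no effect and tamoxifen positive control for full effect; nearly all actives have a fitted effect of over 25% in size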
How it was run: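 In this cytotoxicity screen, acute toxicity is scored as an ATP drop measured by CellTiter-Glo in NIH 3T3 fibroblasts following a 40 hr, 37 °C incubation with compound.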

[3] = Cell Viability - HUV-EC-C (AID 542);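 note: cells exposed to compound for 40 hours; nearly all actives have a fitted effect of over 35% in size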; note: potency is the fitted concentration of half-maximal effect; for activity change, negative = cytotoxicity: % is set by controls: 0 for no effect and ±100 for the full control effect
How it was run: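 Concentration-dependent ATP loss in HUV-EC-C cells is the measure. Exposure lasts 40 hr at 37 °C; luminescence follows CellTiter-Glo addition, and Hill fits give AC50.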

[4] = Cell Viability - SH-SY5Y (AID 544); settings: SH-SY5Y neuroblastoma cell viability; viability change, negative = cytotoxic: at 92.2 µM (top of the series);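 note: cells exposed to compound for 40 hours; nearly all actives have a fitted effect of over 55% in size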
How it was run: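 Quantitative HTS in SH-SY5Y neuroblastoma cells, 40 hr treatment at 37 °C, ATP content by luciferase luminescence; AC50 from Hill fits.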

[5] = Cell Viability - Mesenchymal (AID 546); settings: mesenchymal cells viability, qHTS; activity change, negative = cytotoxicity: at 91.7 µM (top of the series);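 note: cells exposed to compound for 40 hours before reading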
How it was run: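 In this qHTS cytotoxicity format, glomerulus-derived human mesenchymal kidney cells received compound for 40 hr, then luciferase-based ATP quantitation. Concentration-response data were fitted with the Hill equation.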

[6] = Cellular Toxicity (caspase-3) HepG2 (AID 654); note: potency is the fitted concentration of half-maximal effect;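 for caspase-3 activation: cells exposed to compound for 16 hours before reading; 0% = DMSO alone and 100% = caspase signal from 100 µM tamoxifen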
How it was run: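 Concentration-response AC50 values reflect caspase-3/7 induction in HepG2 cells after 16 hours of compound exposure, quantified by luminescence from liberated aminoluciferin and referenced to 100 uM tamoxifen as full stimulation.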

[7] = Cellular Toxicity (caspase-3) Jurkat (AID 655); settings: Jurkat caspase-3 activation, luminescence, DMSO = 0%, tamoxifen = 100%; at 92.2 µM (top of the series);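 note: cells exposed to compound for 16 h at 37 °C before reading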
How it was run: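 Caspase 3/7 activation is scored as increased luminescence in Jurkat cells cultured with compound for 16 hours in complete medium. AC50 values come from Hill fits of qHTS concentration-response data normalized to DMSO and 100 uM tamoxifen controls.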

[8] = Cellular Toxicity (caspase-3) HUV-EC-C (AID 656); note: potency is the fitted concentration of half-maximal effect
How it was run: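 Read-out: luminescence proportional to caspase 3/7 activity, measured 20 min after adding Caspase-Glo 3/7 reagent. Cells (HUV-EC-C) had received compound for 16 hr at 37°C. Increases relative to DMSO and 100 uM tamoxifen gave concentration-response AC50 values.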

[9] = Cellular Toxicity (caspase-3) SHSY5Y (AID 657)
How it was run: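 Cells plated and incubated 5 h at 37 °C, dosed over a concentration range, incubated 16 h, then given Caspase-Glo 3/7 reagent for 1 h at room temperature before luminescence reading. Staurosporine (10 uM) defined full stimulation.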

[10] = Cellular Toxicity (caspase-3) BJ (AID 658);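 note: 0% = DMSO basal and 100% = 10 µM staurosporine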
How it was run: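 Plated BJ cells (1000/well) rested 5 hr, received compound for 16 hr at 37 °C, then Caspase-Glo 3/7 reagent for 1 hr at room temperature before luminescence reading.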

[11] = Cellular Toxicity (caspase-3) MRC-5 (AID 659); settings: Potency: caspase-3 activation;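 note: 0% = DMSO basal and 100% = 10 µM staurosporine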
How it was run: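 Apoptosis readout in MRC-5 cells: luciferase light generated after caspase 3/7 cleaves a peptide-aminoluciferin substrate, measured post 16 hr compound incubation at 37 °C.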

[12] = Cellular Toxicity (caspase-3) Mesangial (AID 660); settings: mesangial cells, normalized: DMSO 0%, 100 µM tamoxifen 100%; at 91.7 µM (top of the series);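 note: cells exposed to compound for 16 h before the caspase read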
How it was run: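 AC50 values come from Hill-equation fits of caspase 3/7 activation, measured as Caspase-Glo luminescence in human glomerular mesangial cells exposed to compound for 16 h at 37 °C; 100% set by 100 uM tamoxifen.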

[13] = Cellular Toxicity (caspase-3) SK-N-SH (AID 661);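 note: 0% = DMSO basal and 100% = 10 µM staurosporine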
How it was run: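 Apoptosis readout in SK-N-SH neuroblastoma: Caspase-Glo 3/7 luminescence following 16 hr treatment in complete culture medium. Normalization used DMSO and 10 uM staurosporine controls.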

[14] = Cellular Toxicity (caspase-3) H-4-II-E (AID 663); settings: H-4-II-E rat hepatoma, scaled: DMSO 0%, 100 µM tamoxifen 100%; at 92.2 µM (top of the series);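 note: cells exposed to compound for 16 hr before readout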
How it was run: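 Caspase 3/7 activation measured in H-4-II-E cells in complete culture medium after 16 hr treatment at 37 °C, using luciferase-coupled substrate readout; AC50 values come from Hill-equation fits of normalized concentration-response data.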

[15] = Cellular Toxicity (caspase-3) Hek293 (AID 664); settings: HEK293 caspase-3 activation; caspase-3 activation: at 92.2 µM (top of the series), DMSO = 0%, 100 µM tamoxifen = 100%;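 note: cells exposed to compound for 16 h at 37 °C before readout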
How it was run: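 Apoptosis readout: Caspase-Glo 3/7 signal in human HEK293 cells following 16-hour compound incubation. Responses scaled between DMSO baseline and 100 uM tamoxifen.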

[16] = Cellular Toxicity (caspase-3) N2a (AID 665); settings: Potency: caspase-3 activation;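 note: compound exposure lasted 16 h at 37 °C before readout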
How it was run: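 Concentration-response qHTS: compound-induced caspase-3/7 luminescence in N2a cells (16 h, 37 °C), relative to DMSO and 10 uM staurosporine controls; AC50 obtained using the standard Hill equation.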

[17] = Cellular Toxicity (caspase-3) NIH 3T3 (AID 666);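 note: caspase signal read after 16 h compound exposure; 0% = DMSO basal and 100% = 100 µM tamoxifen stimulation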
How it was run: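 Activity: caspase-3/7 induction, NIH 3T3 cells, 16 hr treatment at 37°C, luminescent Caspase-Glo detection; AC50 via Hill equation.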

[18] = target: 3',5'-cyclic-AMP phosphodiesterase 4B (Homo sapiens) (UniProt Q07343); test: qHTS Assay for Inhibitors of PDE-IV (AID 607; active = well fitted activation curve with a large enough effect in the main read-out, with a control signal flat, not every such curve was filed as active; note: % of control where 0% means no effect)
How it was run: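 Cell-based read-out of cAMP via a modified cyclic nucleotide-gated channel and membrane potential dye (535/590 nm) in HEK293 cells expressing PDE4 endogenously. Compounds tested up to 22.9 uM final; 100 uM RO 20-1724 reference.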

[19] = Cell Viability - N2a (AID 540); settings: N2a mouse neuroblastoma cell viability; activity change, negative = cytotoxicity: at 92.2 µM (top of the series);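 note: cells exposed to compound for 40 h at 37 °C; plate controls were DMSO alone for no effect and tamoxifen control for full effect; nearly all actives have a fitted effect of over 45% in size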
How it was run: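 In this qHTS cytotoxicity screen, ATP-dependent luciferase luminescence reports viable N2a cells after a 40 hr compound exposure in complete culture medium. Potencies are AC50 values from standard Hill equation fits.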

[20] = Cell Viability - H-4-II-E (AID 543);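 note: cells exposed to compound for 40 hours; nearly all actives have a fitted effect of over 35% in size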; note: potency is the fitted concentration of half-maximal effect
How it was run: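 AC50 from Hill-modelled qHTS concentration-response curves. H-4-II-E rat hepatoma cells in complete medium, 40 hr exposure at 37 °C, viability by CellTiter-Glo ATP luminescence.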

3',5'-cyclic-AMP phosphodiesterase 4B (Homo sapiens), sequence (Q07343 whole entry, looked up): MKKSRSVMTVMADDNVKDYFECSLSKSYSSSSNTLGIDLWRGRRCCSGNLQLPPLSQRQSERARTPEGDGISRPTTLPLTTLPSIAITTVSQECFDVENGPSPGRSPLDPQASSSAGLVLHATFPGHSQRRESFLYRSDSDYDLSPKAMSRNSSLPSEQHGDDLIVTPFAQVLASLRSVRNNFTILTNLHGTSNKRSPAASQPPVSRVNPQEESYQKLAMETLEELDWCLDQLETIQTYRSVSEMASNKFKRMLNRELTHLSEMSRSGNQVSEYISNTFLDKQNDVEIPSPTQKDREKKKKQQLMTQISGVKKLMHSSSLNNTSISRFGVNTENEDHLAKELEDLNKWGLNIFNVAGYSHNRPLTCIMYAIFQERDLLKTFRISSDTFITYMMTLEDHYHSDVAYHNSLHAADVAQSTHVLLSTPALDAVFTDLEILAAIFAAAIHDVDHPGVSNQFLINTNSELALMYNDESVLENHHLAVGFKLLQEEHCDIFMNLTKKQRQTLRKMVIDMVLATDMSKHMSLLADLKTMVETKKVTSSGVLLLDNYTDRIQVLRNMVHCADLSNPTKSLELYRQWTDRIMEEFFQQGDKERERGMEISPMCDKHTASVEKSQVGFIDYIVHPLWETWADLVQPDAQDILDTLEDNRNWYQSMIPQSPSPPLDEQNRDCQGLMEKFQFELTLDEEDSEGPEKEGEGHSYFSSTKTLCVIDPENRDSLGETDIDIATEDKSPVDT

COc1ccc(-c2coc3cc(O)cc(O)c3c2=O)cc1
inactive: outcome [1]

CC(=O)O[C@]1(C(C)=O)CC[C@H]2[C@@H]3C=C(Cl)C4=CC(=O)[C@@H]5C[C@@H]5[C@]4(C)[C@H]3CC[C@@]21C
inactive: outcome [1] | Potency [3] | Potency [4] | Potency [5] | Potency [6] | caspase-3 activation [7] 11.6% | Potency [8] | outcome [9] | outcome [10] | Potency [11] | caspase-3 activation [12] -0.0763% | Potency [13] | caspase-3 activation [14] 0.0575% | Potency [15] | Potency [16] | outcome [17]
active: activity change, negative = cytotoxicity [2] -124%

O=C1NCC2(CCN(CCc3ccccc3)CC2)O1
inactive: outcome [1] | outcome [18]

COc1ccc(Cc2nccc3cc(OC)c(OC)cc23)cc1OC
inactive: outcome [1]

c1cc(-c2sc(-c3ccncc3)c(-c3ccncc3)c2-c2ccncc2)ccn1
inactive: activity change, negative = inhibition [1] -6.48% [at 11.4 µM] | outcome [18]

O=C(O)Cc1cccc2ccccc12
inactive: outcome [1] | Potency [19] | activity change, negative = cytotoxicity [2] -29.6% | Potency [3] | Potency [20] | Potency [4] | Potency [5] | Potency [6] | caspase-3 activation [7] 1.08% | Potency [8] | outcome [9] | outcome [10] | Potency [11] | caspase-3 activation [12] 0.654% | Potency [13] | caspase-3 activation [14] 0.142% | Potency [15] | Potency [16] | outcome [17]

CC(C)[C@H](CO)Nc1nc(Nc2ccc(C(=O)O)c(Cl)c2)c2ncn(C(C)C)c2n1
inactive: outcome [1]

COc1ccc(-c2coc3cc(O)ccc3c2=O)cc1
inactive: outcome [1]

O=C1C[C@@H](c2ccc(O)cc2)Oc2cc(O)cc(O)c21
inactive: outcome [1] | outcome [18]

O=C(O)c1cc(O)c2c(c1)C(=O)c1cccc(O)c1C2=O
inactive: outcome [1] | Potency [3] | Potency [20] | Potency [4] | Potency [6] | caspase-3 activation [7] -6.3% | Potency [8] | outcome [9] | outcome [10] | Potency [11] | caspase-3 activation [12] -1.07% | Potency [13] | caspase-3 activation [14] 1.57% | Potency [15] | Potency [16] | outcome [17]

O=C1NC(=O)C(c2ccccc2)(c2ccccc2)N1
inactive: outcome [1] | Potency [19] | activity change, negative = cytotoxicity [2] -17.5% | Potency [3] | Potency [20] | Potency [4] | Potency [5] | outcome [18] | Potency [6] | caspase-3 activation [7] 1.33% | Potency [8] | outcome [9] | outcome [10] | Potency [11] | caspase-3 activation [12] 0.351% | Potency [13] | caspase-3 activation [14] 0.679% | Potency [15] | Potency [16] | outcome [17]

O=c1c(O)c(-c2ccc(O)cc2)oc2cc(O)cc(O)c12
inactive: outcome [1] | Potency [19] | Potency [3] | Potency [5] | outcome [18] | Potency [6] | caspase-3 activation [7] 1.17% | Potency [8] | outcome [9] | outcome [10] | Potency [11] | caspase-3 activation [12] -0.85% | Potency [13] | Potency [15] | Potency [16] | outcome [17]

CC(=O)c1ccc(S(=O)(=O)NC(=O)NC2CCCCC2)cc1
inactive: outcome [1] | Potency [19] | activity change, negative = cytotoxicity [2] -15.1% | Potency [3] | Potency [20] | Potency [4] | Potency [5] | outcome [18] | Potency [6] | caspase-3 activation [7] 0.00348% | Potency [8] | outcome [9] | outcome [10] | Potency [11] | caspase-3 activation [12] 0.0312% | Potency [13] | caspase-3 activation [14] 1.08% | Potency [15] | Potency [16] | outcome [17]

C[N+](C)(C)CC(=O)O
inactive: outcome [1] | outcome [18]

CC/C(=C(\c1ccccc1)c1ccc(OCCN(C)C)cc1)c1ccccc1
active: activity change, negative = cytotoxicity [19] -117% | Potency [3] 50.1 µM | Potency [20] 50.1 µM | viability change, negative = cytotoxic [4] -99.3% | activity change, negative = cytotoxicity [5] -91.4% | Potency [6] 50.1 µM | Potency [8] 63.1 µM | caspase-3 activation [15] 147%
inactive: outcome [1] | outcome [17]

CCCCC1C(=O)N(c2ccccc2)N(c2ccccc2)C1=O
inactive: outcome [1] | Potency [19] | activity change, negative = cytotoxicity [2] -19.1% | Potency [3] | Potency [20] | Potency [4] | Potency [5] | outcome [18] | Potency [6] | caspase-3 activation [7] 0.354% | Potency [8] | outcome [9] | outcome [10] | Potency [11] | caspase-3 activation [12] 0.46% | Potency [13] | caspase-3 activation [14] 0.827% | Potency [15] | Potency [16] | outcome [17]

COc1cccc(-c2cc(=O)c3ccccc3o2)c1N
inactive: outcome [1] | outcome [18]
